# Screening data (PubChem BioAssay)
# Hits are enriched below; roughly 2.1% of the tested compounds scored in any of these assays.
# aSyn yeast inh = alpha-synuclein toxicity inhibition in yeast | hit rate 0.14% among 370,000 | Potency, µM (highest dose often 46.1 µM), for inactives: at the top dose growth rescue (activation), hits mostly activators | Yeast expressing alpha-synuclein, growth rescue, BacTiter-Glo, 24 h; note: % of control where 0% means no effect; nearly all actives have a fitted effect of over 65% in size
#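 Screening used galactose-induced yeast with toxic alpha-synuclein levels, exposed to compound for 24 hr at 30 deg C. Cell growth, read with BacTiter-Glo luminescence, gave the measured signal.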
# Abeta rescue = A-beta toxicity reversal in yeast; Potency, µM (series often up to 46.1 µM), most hits filed as activators; AID 1347071; yeast expressing A-beta42, growth rescue, OD600, 48 h; response scale: 0% DMSO, 100% iron-clioquinol control; hit rate 0.063% among 410,000; note: nearly all actives have a fitted effect of over 55% in size
#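 Yeast growth medium received pinned compounds, then yeast cells expressing toxic A-beta were added; plates incubated at 30 C for 48 hr. Growth read as absorbance at 600 nm, normalized to DMSO and equimolar FeCl3 plus clioquinol controls.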
# TDP43 rescue = TDP-43 toxicity inhibition in yeast | TDP-43 expressing yeast growth rescue, BacTiter-Glo, 24 h | Potency, µM (highest dose often 46.1 µM), without a hit: at the highest dose growth rescue (activation), usual class: activators | hit rate 1.8% among 410,000; note: % of control where 0% means no effect; nearly all actives have a fitted effect of over 50% in size
#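 In this qHTS, compounds that restore growth of yeast expressing TDP-43 appear as activators. Cells (OD600=0.02, galactose medium, raffinose-pregrown) are incubated with compound 24 hr at 30 deg C and growth is quantified by BacTiter-Glo.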
# FUS suppressor = rescues growth of FUS-expressing yeast; S. cerevisiae FUS-expressing, growth rescue, OD600, 24 h; Potency, µM (titrated, usually from 76.6 µM), actives largely listed as activators; hit rate 0.24% among 390,000;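 note: plate controls were DMSO vehicle for no effect and reference control for full effect; nearly all actives have a fitted effect of over 55% in size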
#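 S. cerevisiae expressing FUS from galactose induction served as the toxicity model. Growth after 24hr at 30C, read as absorbance at 600 nm, indicates suppression of toxicity; compounds dosed at several concentrations.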
# * = called active by the depositor; i = inactive; ? = inconclusive; . = no result shown. Calls come from the whole dose curve; as a rule, active = well fitted curve in the direction sought with a large enough effect; inconclusive = small, poorly fitted or top-dose-only effect, or another doubt; inactive = no such curve, though single readings can be large; an effect the other way counts as inactive or inconclusive. Potency is the fitted concentration of half-maximal effect.
SMILES,aSyn yeast inh,Abeta rescue,TDP43 rescue,FUS suppressor
O=C1C=C(c2ccc3ncccc3c2)C[C@@H](c2ccc(Cl)cc2)C1,17%,i,16µM*,?
Cc1ccc(NC2=C(Cl)C(=O)OC2OC(C)C)cc1 (stereo not given),-5%,i,?,i
COc1ccc(C)cc1NC(=O)c1nn(-c2ccccc2)cc1OC,-11%,i,16µM*,i
CCSc1nc2ccccc2c(=O)n1CCc1ccc(OC)c(OC)c1,?,i,18µM*,?
O=S(=O)(c1cc(Cl)ccc1Cl)N1CCCCC1,10%,i,16µM*,i
CCOc1ccc(C(=O)COc2ccc(NC(C)=O)cc2)cc1,7%,i,-1%,11µM*
CC(NS(=O)(=O)OCC(Cl)(Cl)Cl)c1ccc(Br)cc1 (stereo not given),-1%,i,35µM*,i
Cc1cc(C)cc(N(CC(=O)NC2CCC(C)CC2)S(=O)(=O)c2cccs2)c1 (stereo not given),.,.,.,i
Cc1ccc(S(=O)(=O)N(CC(=O)Nc2c(C)cccc2C)c2cccc(Cl)c2)cc1,.,i,?,i
COC(=O)CC[C@H](/C=C/C(=O)OC(C)(C)C)Sc1ccc(C(C)(C)C)cc1,.,.,.,i
O=S1(=O)c2ccc(Br)cc2OC[C@H](Cc2ccccc2)N1Cc1cn(Cc2ccc(Cl)cc2)nn1,.,.,.,i
NC(=S)NN=C(Cc1ccccc1)Cc1ccccc1,3%,?,16µM*,i
COc1ccc(OC)c(CN2C(=O)CCCC2(C)c2nnnn2C2CCCC2)c1 (stereo not given),.,.,.,i
O=C(NCCN1CCC(Cc2ccccc2)CC1)C1CCCN(S(=O)(=O)c2ccc([N+](=O)[O-])cc2)C1 (stereo not given),.,.,.,i
N/C(=N\OC(=O)c1cccc2ccccc12)c1ccccn1,-46%,i,-42%,i
O=C(Nc1nnc(-c2ccc3c(c2)CCCC3)o1)c1ccccc1Cl,?,i,10µM*,i
Cc1ccc(C)c(S(=O)(=O)N2CCN(C(=O)Cc3sc(C)nc3-c3ccc(F)cc3)CC2)c1,16µM*,i,18%,.
OC(c1ccc(F)cc1)c1nc(-c2cccc(F)c2)cs1 (stereo not given),17%,i,11µM*,i
CCOC(=O)NC[C@@]1(C(=O)OC)CC(=O)N(Cc2ccc(Cl)cc2)[C@@H]1c1ccc(OC)cc1,.,.,.,i
CC1CCCCN1c1ncnc(N)c1[N+](=O)[O-] (stereo not given),15%,i,11%,i
CC(C)CCNC(=O)/C=C/c1ccc(Br)cc1,-10%,i,22µM*,.
C=Cc1ccc(C(=O)Nc2nnc(-c3cccnc3)s2)cc1,.,.,.,i
O=C(CSc1cccc(C(F)(F)F)c1)NCc1ccccc1,4%,i,11µM*,i
Cc1ccc(-n2ncc3c(Nc4cccc(C)c4C)ncnc32)cc1,.,i,6%,i
CC1CCN(C(=O)C2CCN(S(=O)(=O)c3cc(Cl)ccc3Cl)CC2)CC1,3%,?,13µM*,i
SMILES,aSyn yeast inh,Abeta rescue,TDP43 rescue,FUS suppressor
COc1ccc2[nH]c3c(c2c1)CCN[C@]31C(=O)N(Cc2ccccc2)c2ccccc21,.,.,.,i
CCCN(CCC)c1cc(C)nc2nc(-c3ccc(C(C)(C)C)cc3)nn12,.,i,2%,i
CCCCN(CC)C(=O)CSc1nc2n[nH]c(C)c2c(=N)n1-c1ccc(CC)cc1,.,i,-12%,?
C[C@@]12C(=O)Nc3ccc(Cl)cc3C(=O)N1[C@H]1c3ccccc3OC[C@@H]1[C@@H]2c1ccccc1,-2%,i,-47%,28µM*
O=C(NN=C(Cc1ccccc1)Cc1ccccc1)c1ccccc1O,-8%,i,-5%,i
O=S1(=O)c2ccc(N3CCC[C@H]3CO)cc2OCCCN1C1CC1,.,.,.,i
CCc1nc(C)cn1S(=O)(=O)c1ccc([N+](=O)[O-])cc1,1%,i,3%,i
COc1ccc(N(C(=O)c2cc(OC)c(OC)c(OC)c2)S(=O)(=O)c2ccc(C)cc2)cc1,.,i,-24%,32µM*
Cc1cccc(NS(=O)(=O)c2cc(C(=O)N3CCc4ccccc4C3)ccc2Cl)c1C,10µM*,i,-14%,?
Cc1ccc(NS(=O)(=O)c2ccc(-c3cc(C)no3)cc2)c(Br)c1,.,i,22µM*,i
Cc1c(Cl)cccc1NC(=S)NCCc1ccc(Cl)cc1,10%,10µM*,?,i
CCc1cccc(CC)c1NC(=O)c1cccc(NC(=O)c2ccccc2)c1,-8%,i,21%,i
Cc1sc2ncn(CC(=O)N3CCN(c4cccc(Cl)c4)CC3)c(=O)c2c1S(=O)(=O)N1CCC(C)CC1,.,i,2%,25µM*
CO[C@H]1CC[C@@]2(C)[C@@H](CC[C@@H]3[C@@H]2CC[C@@]2(C)[C@H]3C[C@H](C(=O)O)O[C@]23CCCO3)C1,22%,i,16µM*,i
